Measurements: PubChem BioAssay
“And” between values parts separate entries of the source, which are not always exact repeats. Equal entries are not always repeated. The source made the active and inactive calls. The rule behind the calls is not given here.

How the values were obtained:
[1] = tested on: Botulinum neurotoxin type F light chain protease (Clostridium botulinum); assay: Botulinum neurotoxin type F light chain protease inhibition, multiplex microsphere flow cytometry, validation set (AID 588459); conditions: multiplex microsphere protease substrate cleavage assay, at 10 µM, active compounds read high
[2] = biological target: Botulinum neurotoxin type A (Clostridium botulinum) (UniProt P0DPI0); assay: BoNT/A light chain protease inhibitors, biochemical, multiplex microsphere flow cytometry, validation set (AID 588460); conditions: at 10 µM, active compounds read high
Botulinum neurotoxin type A (Clostridium botulinum), sequence (P0DPI0 whole entry, looked up): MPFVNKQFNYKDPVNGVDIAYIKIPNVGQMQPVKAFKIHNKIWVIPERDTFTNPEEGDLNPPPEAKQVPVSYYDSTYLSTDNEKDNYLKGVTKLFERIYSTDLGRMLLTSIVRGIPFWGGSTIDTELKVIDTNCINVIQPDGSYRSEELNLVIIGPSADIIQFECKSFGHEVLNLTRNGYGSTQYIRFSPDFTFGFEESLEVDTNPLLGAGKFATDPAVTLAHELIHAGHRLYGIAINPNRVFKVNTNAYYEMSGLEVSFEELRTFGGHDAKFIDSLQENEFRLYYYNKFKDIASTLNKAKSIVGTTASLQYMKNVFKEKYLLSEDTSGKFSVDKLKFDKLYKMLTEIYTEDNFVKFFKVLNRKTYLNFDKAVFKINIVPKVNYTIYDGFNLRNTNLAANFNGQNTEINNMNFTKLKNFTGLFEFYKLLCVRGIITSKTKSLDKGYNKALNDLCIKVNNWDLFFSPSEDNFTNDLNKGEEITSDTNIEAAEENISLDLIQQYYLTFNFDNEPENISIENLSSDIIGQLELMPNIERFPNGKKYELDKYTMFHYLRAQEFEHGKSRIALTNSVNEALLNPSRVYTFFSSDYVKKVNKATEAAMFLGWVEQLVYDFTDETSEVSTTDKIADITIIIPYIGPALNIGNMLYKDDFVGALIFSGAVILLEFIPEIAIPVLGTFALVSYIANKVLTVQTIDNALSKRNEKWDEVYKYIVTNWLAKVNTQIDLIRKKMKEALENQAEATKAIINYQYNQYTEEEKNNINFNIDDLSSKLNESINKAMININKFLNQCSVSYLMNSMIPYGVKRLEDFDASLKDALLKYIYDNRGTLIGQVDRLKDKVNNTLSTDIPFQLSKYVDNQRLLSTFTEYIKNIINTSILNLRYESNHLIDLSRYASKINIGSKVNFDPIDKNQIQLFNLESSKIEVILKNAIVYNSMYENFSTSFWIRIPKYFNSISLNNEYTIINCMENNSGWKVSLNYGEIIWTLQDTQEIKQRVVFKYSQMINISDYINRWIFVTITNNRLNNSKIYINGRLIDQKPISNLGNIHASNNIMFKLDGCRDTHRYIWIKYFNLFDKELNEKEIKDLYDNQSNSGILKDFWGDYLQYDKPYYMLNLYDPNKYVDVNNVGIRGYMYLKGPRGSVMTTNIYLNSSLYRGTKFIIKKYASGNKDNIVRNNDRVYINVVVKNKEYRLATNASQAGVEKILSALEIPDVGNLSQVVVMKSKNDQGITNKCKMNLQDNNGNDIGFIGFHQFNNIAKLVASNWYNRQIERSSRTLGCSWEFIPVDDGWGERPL

[3] = biological target: Lethal factor (Bacillus anthracis) (UniProt P15917); assay: Lethal factor protease inhibitors, Bacillus anthracis, multiplex microsphere cleavage assay, validation set (AID 588461); conditions: flow cytometry, at 10 µM, active compounds read high
Lethal factor (Bacillus anthracis), sequence (P15917 whole entry, looked up): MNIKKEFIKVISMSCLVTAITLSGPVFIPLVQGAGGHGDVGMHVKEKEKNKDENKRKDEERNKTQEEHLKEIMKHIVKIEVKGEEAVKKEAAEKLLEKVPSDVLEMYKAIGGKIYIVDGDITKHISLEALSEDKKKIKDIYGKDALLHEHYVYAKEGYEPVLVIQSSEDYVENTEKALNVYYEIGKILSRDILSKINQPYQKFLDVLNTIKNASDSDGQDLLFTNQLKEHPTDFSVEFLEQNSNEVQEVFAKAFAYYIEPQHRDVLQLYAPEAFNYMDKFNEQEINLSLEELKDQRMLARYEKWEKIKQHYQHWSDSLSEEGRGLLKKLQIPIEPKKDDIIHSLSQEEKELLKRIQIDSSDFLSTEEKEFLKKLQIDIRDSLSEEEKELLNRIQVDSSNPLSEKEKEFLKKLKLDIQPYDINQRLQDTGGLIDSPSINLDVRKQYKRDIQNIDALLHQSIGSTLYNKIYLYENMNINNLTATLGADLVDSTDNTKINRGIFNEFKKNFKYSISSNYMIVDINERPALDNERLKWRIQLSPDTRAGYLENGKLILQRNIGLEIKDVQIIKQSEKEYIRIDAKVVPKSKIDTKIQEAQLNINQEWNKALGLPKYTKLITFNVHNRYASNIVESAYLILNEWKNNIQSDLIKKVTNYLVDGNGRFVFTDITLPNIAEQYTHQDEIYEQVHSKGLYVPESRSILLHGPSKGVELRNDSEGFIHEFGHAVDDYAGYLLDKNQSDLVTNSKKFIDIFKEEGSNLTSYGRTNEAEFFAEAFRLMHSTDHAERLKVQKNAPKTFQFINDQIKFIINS

Measured: inhibition

O=C(O)CCSCCC(=O)O
inactive: [1] 1.3% | [2] -1.1% | [3] -7.4%

Clc1ccc2c(c1)CCc1cccnc1C2=C1CCNCC1
inactive: [1] -4.1% | [2] -0.7% | [3] 5.5%

CCCCCCCC(=O)OCC(=O)[C@@]1(O)CC[C@H]2[C@@H]3CCC4=CC(=O)CC[C@]4(C)[C@H]3[C@@H](O)C[C@@]21C
inactive: [1] -3.8% | [2] 0.3% | [3] 4.7%

COc1ccc2[nH]cc(C3N4CC5(C)CN3CC(C)(C4)C5=O)c2c1 (configuration not stated)
inactive: [1] 3% | [2] -0.2% | [3] 4.1%

NC(=O)N1c2ccccc2C=Cc2ccccc21
inactive: [1] 1.3% | [2] -0.2% | [3] 8.1%

c1ccc(-c2ccc(C(c3ccccc3)n3ccnc3)cc2)cc1 (configuration not stated)
inactive: [1] -0.7% | [2] -1.3% | [3] -1.4%

CC(=O)Oc1cc(C(C)C)c(OCCN(C)C)cc1C
inactive: [1] 1.9% | [2] 2% | [3] 0.9%

O=C(CC(NC(=O)OCc1ccccc1)C(=O)O)OCc1ccccc1 (configuration not stated)
inactive: [1] -3.2% | [2] -2.1% | [3] 2.5%

CC(=O)NC1C(OCc2ccccc2)OC(COC(C)=O)C(OC(C)=O)C1OC(C)=O (configuration not stated)
inactive: [1] -1.4% | [2] -1.9% | [3] -2.2%

CC1(C)O[C@@H]2C[C@H]3[C@@H]4C[C@H](F)C5=CC(=O)C=C[C@]5(C)[C@@]4(F)[C@@H](O)C[C@]3(C)[C@]2(C(=O)CO)O1
inactive: [1] -0.5% | [2] 0.1% | [3] -6.8%

CN1C(=O)C(O)(CC(=O)c2ccccc2O)c2cc(Br)ccc21 (configuration not stated)
inactive: [1] 3.2% | [2] -0.1% | [3] -5.4%

COc1ccc2c(C=O)cn(C)c2c1
inactive: [1] 1.9% | [2] -0.9% | [3] 2.1%

COc1ccc2cc[nH]c2c1
inactive: [1] -1.5% | [2] -0.4% | [3] 2.8%

CN(C)c1cc(NC(=O)CN2CCOCC2)c2ccccc2n1
inactive: [1] 0% | [2] -1.5% | [3] -4.6%

CC1(C)CC(O)(CNCc2ccc3c(c2)OCO3)CCO1 (configuration not stated)
inactive: [1] -3.2% | [2] -0.9% | [3] 1.2%

O=C(O)c1cccnc1Nc1cccc(C(F)(F)F)c1
inactive: [1] 1.8% | [2] 0.3% | [3] -3.9%

CCOc1cc(C=O)ccc1OCCSc1ccc(C)cc1
inactive: [1] 1.3% | [2] 0.4% | [3] -3.6%

CCCCOc1ccc(OCCCN2CCOCC2)cc1
inactive: [1] -1.1% | [2] 0.4% | [3] -4.8%

CC#C[C@]1(O)CC[C@H]2[C@@H]3CCC4=CC(=O)CCC4=C3[C@@H](c3ccc(N(C)C)cc3)C[C@@]21C
inactive: [1] -3.9% | [2] -2% | [3] -7.2%

O=C(CCCn1c(=O)oc2ccccc21)N1CCN(c2ccc(F)cc2)CC1
inactive: [1] 1.1% | [2] 0.2% | [3] -4.7%

Nc1ccc(C(=O)O)c(O)c1
inactive: [1] -4.5% and 1.6% | [2] -0.4% and -0.2% | [3] -12% and -5.3%

CC(C)C1Cc2[nH]c(=O)c(C(=O)O)cc2CO1 (configuration not stated)
inactive: [1] 2.3% | [2] -0.9% | [3] -1.4%

O=C(O)c1ccccc1O
inactive: [1] 0.4% | [2] -0.5% | [3] 2.3%

O=c1[nH]cc(F)c(=O)[nH]1
inactive: [1] 0.6% | [2] -1.2% | [3] -1.9%

CCc1cc2c(=O)c(-c3nc4ccccc4n3C)coc2c(CN2CCN(C)CC2)c1O
inactive: [1] -0.9% | [2] 0.3% | [3] -2.8%

CC1(C)Cc2nc3sc4c(=O)n(CC(N)=O)cnc4c3cc2CO1
inactive: [1] -0.6% | [2] 1.1% | [3] -3.8%

C[C@]12CCC(=O)C=C1CC[C@@H]1[C@@H]2C(=O)C[C@@]2(C)[C@H]1CC[C@]2(O)C(=O)CO
inactive: [1] -4.6% | [2] -1.7% | [3] -0.3%

CC1(C)Cc2ccccc2C(C(Cc2ccccc2)C(N)=O)=N1 (configuration not stated)
inactive: [1] 0.5% | [2] 1.1% | [3] -3.2%

CCN(CC)CCCNC(=O)C1c2ccccc2Oc2ccccc21
inactive: [1] 4.2% | [2] 0.7% | [3] -0.4%

O=[N+]([O-])c1cccc2cn[nH]c12
inactive: [1] 6.9% | [2] 3% | [3] 6.3%

CC(NCCc1ccc(O)cc1)C(O)c1ccc(O)cc1 (configuration not stated)
inactive: [1] 1.6% | [2] -0.5% | [3] -3.1%

Cn1c2c(c(=O)[nH]c1=O)C(c1ccc(O)cc1)C1=C(N2)c2ccccc2C1=O (configuration not stated)
inactive: [1] -0.8% | [2] -0.5% | [3] 3.1%

CC(=O)Nc1ccc(S(=O)(=O)c2ccc(N)cc2)cc1
inactive: [1] -3.7% | [2] -0.4% | [3] -3.2%

CN1CCC(=C2c3ccccc3C=Cc3ccccc32)CC1
inactive: [1] -1.3% | [2] -1.2% | [3] -8.4%

CC(OC(=O)c1cc(=O)[nH]c2ccccc12)C(=O)c1ccccc1 (configuration not stated)
inactive: [1] 2.3% | [2] -2.4% | [3] -6.9%

OCCN1CCN(CCCN2c3ccccc3Sc3ccc(C(F)(F)F)cc32)CC1
inactive: [1] -3.2% | [2] -0.1% | [3] -5.1%

CC12CC(c3ccccc3O1)C(C(=O)N1CCOCC1)C(=O)N2 (configuration not stated)
inactive: [1] 2.8% | [2] 0% | [3] -4.8%

COCCCC/C(=N\OCCN)c1ccc(C(F)(F)F)cc1
inactive: [1] -1.3% | [2] -0.2% | [3] -0.1%

O=c1c2ccccc2nc2n1-c1ccccc1CCC2
inactive: [1] 3.5% | [2] 0.6% | [3] 12.2%

O=C(O)C1Sc2[nH]c(=O)sc2C2c3ccc(O)cc3OC(=O)C12 (configuration not stated)
inactive: [1] -6.1% | [2] -1% | [3] -16.5%

CCOC(=O)c1cccc(C(=O)OCC)n1
inactive: [1] 3.1% | [2] -0.6% | [3] -6.9%

COc1ccccc1C(=O)c1cc2ccc(O)cc2oc1=O
inactive: [1] -0.4% | [2] 0.1% | [3] 2.7%

CCOc1ccc(C(=O)NCC2(c3ccccc3)CCOCC2)cc1
inactive: [1] -5.3% | [2] -0.2% | [3] -6.4%

Cc1cc(-c2nn(-c3ccccc3F)cc2CN2CCCC(O)C2)c(C)s1 (configuration not stated)
inactive: [1] 3% | [2] 0.2% | [3] -0.9%

COc1ccc(NC(=O)CC2C(=O)N(C)C(=S)N2Cc2ccncc2)cc1 (configuration not stated)
inactive: [1] -2.7% | [2] -1.6% | [3] -9.6%

CC(C)C12CN3CC(C(C)C)(CN(C1)C3c1ccccc1O)C2=O (configuration not stated)
inactive: [1] 4.7% | [2] 1.2% | [3] -5.3%

CC1(C)c2ccccc2N2CC(=O)N(CC(N)=O)C21C (configuration not stated)
inactive: [1] 1.5% | [2] -1.4% | [3] -5%

Cc1occc(=O)c1O
inactive: [1] 2.1% | [2] 0.8% | [3] -1.7%

COc1ccccc1C(=O)Oc1ccc2c(c1)O/C(=C\c1ccncc1)C2=O
inactive: [1] -0.7% | [2] 0.7% | [3] -8.2%

CC1(C)C2CCC1(C(=O)O)c1nc3ccccc3nc12 (configuration not stated)
inactive: [1] -0.2% | [2] -0.9% | [3] -0.2%

COc1ccc(CCN(C)CC(=O)Nc2cc(C)nc3ccccc23)cc1OC
inactive: [1] 0.4% | [2] 0.9% | [3] -1.4%

O=C(CCCN1CC=C(n2c(=O)[nH]c3ccccc32)CC1)c1ccc(F)cc1
inactive: [1] -1.3% | [2] -1% | [3] -5.4%

NC(CO)C(=O)NNCc1ccc(O)c(O)c1O (configuration not stated)
inactive: [1] -15.8% | [2] -11.2% | [3] -25.4%

COc1cc2c(cc1OC)C(c1cc3ccccc3oc1=O)=NC(C)(C)C2
inactive: [1] 0.9% | [2] 0% | [3] 0%

COc1ccc(CN2CCC(=O)NC2=O)cc1
inactive: [1] -2.3% | [2] -0.1% | [3] -3.5%

N#Cc1c2c(c(-c3ccccc3)[nH]c1=O)CCCC2
inactive: [1] -7.4% | [2] -0.9% | [3] 2.3%

CC(=O)N(CCC(Cc1ccccc1)c1ccc2c(c1)OCO2)Cc1ccc(Cl)cc1 (configuration not stated)
inactive: [1] 3.5% | [2] 0.1% | [3] -1%

COc1ccc(C(=O)COc2ccc(F)cc2)c(O)c1
inactive: [1] 1% | [2] -1.3% | [3] -9.8%

CCCN(CCC)S(=O)(=O)c1ccc(C(=O)O)cc1
inactive: [1] 2.8% | [2] 1.1% | [3] 0%

Cc1ccc2[nH]c3c(=O)n(CCCN4CCN(C)CC4)cnc3c2c1
inactive: [1] 7.8% | [2] -1% | [3] -2.5%

COC(=O)c1[nH]c2ccc(F)cc2c1NC(=O)C1=COCCO1
inactive: [1] 0% | [2] 0.8% | [3] -4.9%

COc1ccc(-c2noc(-c3ccccc3-c3ccccc3)n2)cc1
inactive: [1] -1.9% | [2] -0.7% | [3] -1.9%

COCC(C)NC(=O)c1ccc(CN2CCc3ccccc3C2)cc1 (configuration not stated)
inactive: [1] 5.2% | [2] 0% | [3] -7.8%

Cc1cccc2c1CC(C)(C)N/C2=C\C(N)=O
inactive: [1] 1% | [2] 1% | [3] -3.4%
